Measured values reported in PubChem BioAssay (NCI).
About 79,000 compounds went through this panel and 15% of them were active in at least one assay; those are over-represented in the sample as a whole. Cut-off read from the data, not from the text of the source: active = growth inhibition above about 70%; inactive = the rest.

Tests used:
[1] = NCI Yeast Anticancer Drug Screen. Data for the rad50 strain (AID 155);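 note: 0% = growth of vehicle-only cultures of the same strain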; conditions: S. cerevisiae rad50 strain growth inhibition; at 50.0 µM; active compounds read high
Procedure, shortened: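 Inhibition values express reduced yeast growth in compound-treated cultures relative to vehicle-treated controls.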

[2] = NCI Yeast Anticancer Drug Screen. Data for the mec2-1 strain (AID 157); conditions: S. cerevisiae mec2-1 strain, at 50.0 µM, active compounds read high
Procedure, shortened: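 Each compound was tested on mec2-1 yeast, a strain altered in DNA damage repair or cell cycle control. Growth inhibition is reported relative to vehicle.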

[3] = NCI Yeast Anticancer Drug Screen. Data for the sgs1 mgt1 strain (AID 161);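 note: 0% = growth of cultures given vehicle only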; conditions: S. cerevisiae sgs1 mgt1 strain, at 50.0 µM, active compounds read high
Procedure, shortened: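 Test agents were incubated with a DNA-repair-mutant yeast strain. Growth was then read and compared against vehicle-treated controls.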

[4] = NCI Yeast Anticancer Drug Screen. Data for the cln2 rad14 strain (AID 165);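 note: 0% = growth equal to vehicle treated cultures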; conditions: S. cerevisiae cln2 rad14 strain, at 50.0 µM, active compounds read high
Procedure, shortened: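 Test compounds were added to cln2 rad14 yeast cultures; inhibition of growth was then determined by comparison with vehicle treatment.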

[5] = NCI Yeast Anticancer Drug Screen. Data for the bub3 strain (AID 167); conditions: S. cerevisiae bub3 mutant strain, at 50.0 µM, active compounds read high
Procedure, shortened: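 Steps: expose the mutant yeast strain to compound; grow alongside vehicle-treated cultures; measure growth; express inhibition against the vehicle cultures.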

[6] = NCI Yeast Anticancer Drug Screen. Data for the mlh1 rad18 strain (AID 175); conditions: S. cerevisiae mlh1 rad18 strain growth inhibition; at 50.0 µM; active compounds read high
Procedure, shortened: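 Inhibition values reflect reduced growth of mutant yeast versus vehicle-treated controls following compound exposure; the mutations affect DNA damage repair.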

Measured: growth inhibition

Cc1c(C(N)=O)c(-c2ccccc2)c(-c2ccccc2)n1Nc1ccccc1
inactive: [1] 16.9% | [2] -2.65% | [3] 13.7% | [4] 11.9% | [5] -5.05% | [6] 23.7%

c1ccc2[nH]cnc2c1
inactive: [1] 7.85% | [2] -1.55% | [3] 0.65% | [4] -4.4% | [5] 8.7% | [6] -46.8%

CCCCCCCCCCCNc1ncnc2[nH]ncc12
inactive: [1] -8.6% | [2] -16.5% | [3] 5.3% | [4] -0.7% | [5] -2.05% | [6] 9.8%

Cc1ccccc1-n1c(SCC(=O)NC(=O)Nc2cccc(Cl)c2)nc2c(Br)cc(Br)cc2c1=O
inactive: [1] -22.9% | [2] -5.5% | [3] 0.1% | [4] -16.1% | [5] -12.6% | [6] -2.75%

O=[N+]([O-])c1ccc(CSc2ncnc3c2ncn3C2OC(CO)C(O)C2O)cc1 (stereo not drawn)
inactive: [1] 10.7% | [2] 22.6% | [3] 9.5% | [4] -7.35% | [5] -4.05% | [6] -17.4%

Cc1ccc(OCc2ccccc2)n[n+]1[O-]
inactive: [1] -20.6% | [2] -16.8% | [3] -10.8% | [4] -9.85% | [5] -9.7% | [6] -3%

Nc1nnc(-c2ccccc2O)o1
inactive: [1] 36.3% | [2] 4.25% | [3] 23.7% | [4] 33.1% | [5] 21.4% | [6] 32.2%

O=C(CC1(O)C(=O)Nc2ccc(Br)cc21)c1ccc(Cl)cc1Cl (stereo not drawn)
inactive: [1] 44.9% | [2] 36.7% | [3] 69% | [4] 37% | [5] 48.2% | [6] 33.9%

COC(=O)[C@]1(C)CCC[C@]2(C)c3ccc(C(C)=O)cc3C(=O)C[C@@H]12
inactive: [1] -1.5% | [2] -10.8% | [3] 9.5% | [4] -31.6% | [5] -8.5% | [6] -15.1%

OCCS
inactive: [1] -7.35% | [2] 5.25% | [3] -8.4% | [4] -21.8% | [5] -3.45% | [6] -4.25%

CC1(C)NNC(=S)NC1=O
inactive: [1] -11.7% | [2] -13.6% | [3] -7.65% | [4] 17.1% | [5] -15.6% | [6] -5.5%

O=C1CCCc2ccc3c(c21)CC1(Cc2ccccc2C1)C3
inactive: [1] -7.05% | [2] -40.2% | [3] 8.65% | [4] -6% | [5] 4.05% | [6] -5.8%

Oc1ccc2c(c1)c1ccccc1c1ncccc21
inactive: [1] 46% | [2] 3.4% | [3] 43.6% | [4] 3.7% | [5] 9.35% | [6] 49%

O/N=C1/CCCCC1NO (stereo not drawn)
inactive: [1] -17.9% | [2] -22.9% | [3] -32.2% | [4] 15.7% | [5] -10.8% | [6] -19.7%

C[Si](C)(OCCS(=O)(=O)O)C1(Cc2cccc3ccccc23)S(=O)(=O)OCCOS1(=O)=O
inactive: [1] 13.6% | [2] -9.55% | [3] 2.6% | [4] 18.1% | [5] 13.1% | [6] 17.2%

O=C(O)c1cc(-c2cccs2)c(C(=O)O)s1
inactive: [1] -4.2% | [2] 5.35% | [3] -18.2% | [4] -19.1% | [5] -11.1% | [6] 2.1%

CC1CN(C(=O)C2CCCN(CCc3ccccc3)C2)CC(C)O1 (stereo not drawn)
inactive: [1] 25.4% | [2] 2.65% | [3] 52.7% | [4] 14.8% | [5] 2% | [6] 22.7%

CC(=O)c1cc(C(C)=O)c2cc(C)cc(O)c2c1O
inactive: [1] 15.7% | [2] -13.9% | [3] 8.45% | [4] 1.9% | [5] 13.9% | [6] -9.7%

COc1ccc2c3c(n(Cc4ccccc4)c(=O)c2c1)-c1cc(OC)c(OC)cc1C3C (stereo not drawn)
inactive: [1] 36.1% | [2] -21.7% | [3] -1.25% | [4] -26.6% | [5] -20.4% | [6] 23.1%

S=c1nc[nH]c2nc[nH]c12
inactive: [1] -18% | [2] 0.25% | [3] -6.75% | [4] -66.5% | [5] 10.8% | [6] 20.1%

CCc1cn(C2CC(CO)C(CO)S2)c(=O)[nH]c1=O (stereo not drawn)
inactive: [1] -5.5% | [2] -33% | [3] 7.85% | [4] -6.4% | [5] -8.55% | [6] -6.7%

O=CC(O)C(O)C(O)C(O)COC(=S)OCC(O)C(O)C(O)C(O)C=O (stereo not drawn) (tested in a mixture with another compound)
inactive: [1] -4.35% | [2] -10.1% | [3] -2.85% | [4] -3.1% | [5] 6.05% | [6] -4.25%

Cc1ccc2c(C)cc(=O)n(C)c2c1
inactive: [1] 4.7% | [2] 11.2% | [3] 9.6% | [4] 4.9% | [5] -0.25% | [6] 15.1%

Nc1ccc(Br)c2ccccc12
inactive: [1] 33.4% | [2] 22.1% | [3] 16.8% | [4] 19.4% | [5] 27.3% | [6] 46.4%

CC(=O)c1cccc(OC(=O)c2ccccc2)c1
inactive: [1] 23.5% | [2] 8.3% | [3] 35% | [4] 10.7% | [5] 45.1% | [6] 30.8%

Cc1c(C)c2cc3ccc(Cl)cc3nc2c2ccccc12
inactive: [1] -7.65% | [2] -16.9% | [3] 2.75% | [4] -21.6% | [5] 2.9% | [6] 1.7%

O=c1cc(-c2cccs2)ss1
inactive: [1] 18.4% | [2] 5.25% | [3] -0.65% | [4] -34.6% | [5] 13.8% | [6] 25%

CC(C#N)c1cn(S(=O)(=O)c2ccccc2)c2ccccc12 (stereo not drawn)
inactive: [1] 30.6% | [2] 3.4% | [3] -5.4% | [4] 9.75% | [5] 52.7% | [6] 37%

COC(=O)/C=C(\C(=O)OC)C1=C(N2CCCC2)CC(C)(C)CC1=O
inactive: [1] -7.8% | [2] -14.9% | [3] -14.1% | [4] -14.3% | [5] -14.3% | [6] -1.1%

CCOc1nc(N)nc(C)c1N=Nc1ccc(O)cc1
inactive: [1] -5.7% | [2] 6.2% | [3] 0.85% | [4] -43% | [5] -2.4% | [6] -0.4%

CC1=CC(=O)/C(=C/n2c(=S)[nH]c3ccc([N+](=O)[O-])cc32)C(=O)O1
inactive: [1] 2.1% | [2] -44.7% | [3] -9.5% | [4] 6.85% | [5] 6.6% | [6] -46.3%

Cc1cc2c3ccccc3n(C)c2c2c1C(=O)C=CC2=O
inactive: [1] 6.5% | [2] 20.4% | [3] 20.9% | [4] 3.1% | [5] -7.35% | [6] 55.8%

COC(=O)c1cccc2c1-c1ccccc1C2=O
inactive: [1] 9.25% | [2] 11.9% | [3] -18.4% | [4] 5% | [5] 14% | [6] 11.6%

COc1ccc(CCN/C=C(\C)C(=O)c2ccc(F)cc2)cc1OC
inactive: [1] 11.2% | [2] -4.6% | [3] -13.6% | [4] -29.2% | [5] -13.9% | [6] -4.5%

CN/C=C(/OCc1ccccc1)c1ccc(O)c(O)c1
inactive: [1] 2.2% | [2] 0.9% | [3] 3.05% | [4] -6% | [5] -19.7% | [6] 19.2%

O=C(O)c1cccc(NC(=O)C(F)(F)F)c1
inactive: [1] -1.1% | [2] 1.6% | [3] -18.9% | [4] -29.4% | [5] -6.05% | [6] -2.15%

COc1ccc(N2C(=O)CCC2=O)cc1
inactive: [1] -7.8% | [2] 0.25% | [3] -7.7% | [4] -6.15% | [5] -9.9% | [6] 4.9%

CC1NC(C(=O)O)Cc2cc(O)c(O)cc21 (stereo not drawn)
inactive: [1] -21.2% | [2] -36.6% | [3] -30.8% | [4] 5.35% | [5] -34.8% | [6] -49.2%
